These results are taken from PubChem BioAssay (NCI).

About 83,000 compounds went through this panel and 20% of them were active in at least one assay; those are over-represented in the sample as a whole.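 Growth was measured after 48 h exposure to one concentration of compound in 96-well plates. Values under 10 count as active.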 Unmarked numbers belong to inactive results. Activity calls are given as the source filed them.

The test system of the test is OVCAR-3 ovarian. The experiment in a line: NCI-60 one-dose screen, 48 h (100 = growth as untreated, 0 = no growth, -100 = all killed). The following applies: 10 µM unless noted. As for the experimental part: Growth inhibition of the OVCAR-3 human tumor cell line is measured as a screen for anti-cancer activity. Cells are grown in 96 well plates and exposed to the test compound for 48 hours. Compounds are tested at a single concentration, which is 10^-5 M for most compounds. The reported endpoint is percent growth (GI% or GIPRCNT), where numbers from 0 - 100% represent growth inhibition, and numbers from -100% - 0 represent cell death. For example, a value of 40 represents 60% growth inhibition. A value of 0 means no net growth occurred over the course of the experiment. A value of -40 indicates 40% of cells at the beginning of the experiment died by the end of the experiment. A value of -100 means all cells are dead at the end of the experiment.
NCI-60 Human Tumor Cell Lines Screen was performed using the standard one-dose NCI protocol, which is described in more detail at https://dtp.cancer.gov/discovery_development/nci-60/default.htm.
Compounds with GIPRCNT values below 10 were considered active. Activity score was based on GIPRCNT using the following formula: […]
Score is 0 for GIPRCNT values of 100 or above, 50 for GIPRCNT values of 0, and 100 for GIPRCNT values of -100.
In the case of `CC1=C(O)C(=O)CC1`, the growth was 115%.
Under `Oc1c(C(Nc2cccc3ccccc23)c2ccccc2)ccc2cccnc12` (stereo not given) stands 22.4%.
With `NS(=O)(=O)c1ccc(CCn2c(SCC(=O)N/N=C/c3ccccc3O)nc3ccccc3c2=O)cc1`, the growth is 23.8%.
For the molecule `CCc1c(C)c2ccc(O)c(-c3cc(-c4ccccc4)c(C#N)c(=O)[nH]3)c2oc1=O`, the growth was 88.8%.
Next, `CCN(CC)CCCCCCCCNc1c2ccc(Cl)cc2nc2ccc(OC)cc12`: -38.3% (active); `CCCCCCCCCCCC1=NC(C)(C)CN1CC(C)O` (stereo not given): 73.9%.
Under `COc1cccc(N2CCN(c3ncnc4cc[nH]c34)CC2)c1` stands 70.9%; under `COc1cc(OC)cc(-c2ccc(-c3ccc(C(=N)N)s3)s2)c1`, -42.9% (active); under `Cc1cc([N+](=O)[O-])c(C)cc1N`, 104%.
Under `CS(=O)(=O)c1ccc(C(=O)N/N=C/c2ccccc2Cl)cc1` stands 103%; under `N=C(N)c1ccc(-c2ccc(-c3ccco3)o2)cc1F`, 54.1%.
On to `CC(=O)Nc1ccc(/C=N/N2CCCCCC2)cc1`, for which the growth is 99.4%.
Next, `COc1cc(-c2nn(C(=O)NCCN3CCN(C)CC3)cc2-c2ccncc2)ccc1Cl`: 97.2%; `CCCNCCC(C)=O`: 116%; `CCCC(CCC)(C(N)=O)C(=O)O`: 110%.
Next, `COc1cc(CN2CCC(N3CCCC3=O)c3ccccc32)cc(OC)c1OC` (stereo not given): 100%; `CCS(=O)(=O)Nc1cccc(Nc2c3cccc(C)c3nc3c(C)cccc23)c1OC`: 47.2%.
Under `CN1C(=O)NC(Cc2c[nH]c3c(Cl)cccc23)C1=O` (stereo not given) stands 90.8%; under `CCCCCCCC/C=C\CCCCCCCC(=O)OCCCCCC`, 113%; under `Brc1ccsc1Br`, 122%.
As for `Cc1cccc(N=NC(=S)NNc2cccc(C)c2)c1`, the growth was 139%.
Next, `C=CCN(CC#N)CC=C`: 119%; `COc1ccc(-c2nc3ccccc3n3cccc23)cc1`: 101%; `CC(C)CC1NC(=O)C(CC(C)C)N(CO)C1=O` (stereo not given): 123%.
Next, `COc1cnc2c(c1)C(=O)c1c-2n(CCCN2CCNCC2)c(=O)c2cc(Cl)ccc12`: -90.5% (active).
Next, `Cc1ccc(C(CN(C)C)C(=O)c2ccccc2)cc1` (stereo not given): -8.33% (active); `Cc1nn(-c2cccc(Cl)c2)c(C)c1N=Nc1ccc(Br)cc1`: 112%.
As for `Nc1cc(C(=O)O)cc(C(=O)O)c1`, the growth is 123%.
Next, `O=C(N/N=C/c1ccc([N+](=O)[O-])cc1)c1ccccc1Nc1ccnc(C(F)(F)F)c1`: 91.5%.
Turning to `O=c1c2cc(Cl)ccc2oc2ccc(OCCCCCN3CCCCC3)cc12`, the growth was 67.1%.
Next, `CCOC(=O)C1C(=O)C=C(c2ccccc2)CC1c1sc(N(C)Cc2ccccc2)nc1Cl` (stereo not given): 102%; `COC(=O)c1ccc2c(c1)nc(-c1ccc(Cl)cc1)n2-c1cc(C(C)(C)C)[nH]n1`: 41.9%.
Next, `C=CCCCCOc1cccc(/C=C2\N=C3SCCCN3C2=O)c1`: 107%; `Cc1ccc(NC(=O)c2sc3nc4c(cc3c2N)C(=O)CCC4)cc1Cl`: 113%; `ClC1=NC(Cl)C(Cl)=N/C1=N\c1ncn[nH]1` (stereo not given): -82.2% (active).
Under `O=C1/C(=C/c2ccccc2)SC(=Nc2ccccc2)N1Nc1ccccc1` stands -5.68% (active).
Regarding `COc1ccc2nc3cc(Cl)ccc3c(NC(=O)CSc3ccc(Cl)cc3)c2c1`, the growth was -96.4% (active).
Next, `O=C(Nc1ccccc1)c1cc2ccccc2s1`: 105%.
Next, `CCSCC1CC(O)(c2ccccc2)C(c2ccccc2)C(c2ccc(F)cc2)O1` (stereo not given): -62.9% (active); `O=c1oc2ccccc2cc1-c1cc(-c2ccc(-c3cc(-c4cc5ccccc5oc4=O)nc(-c4cc5ccccc5oc4=O)c3)cc2)cc(-c2cc3ccccc3oc2=O)n1`: 110%.
